We go through 10 compounds from PubChem BioAssay.

Experiment [1] in a line: inhibitors of TNFa-induced NFkB p65 translocation, primary screen, imaging, HUVEC, MLSMR starter and 10KST1 sets (AID 438;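 active means inhibition above 20% together with a positive visual image hit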;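 further: compound added about 3h40 before a 20 min TNFalpha stimulation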;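 on inhibition: signal is the nuclear over cytoplasmic p65 intensity ratio per well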). The note with it: HUVEC TNFa-induced p65 nuclear translocation; cell count: measured here: nuclei count (cytotoxicity indicator), at 2.08 µM; inhibition: at 2 µM, stronger effect = higher value, 0% TNFa-plus-vehicle, 100% no-TNFa wells.
Experiment [2] in a line: inhibitors of mutant huntingtin aggregation, primary screen, imaging, exon1htt(103Q)mCFP cells, high-content imaging (AID 483;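 active means visual image review flags a hit and inhibition of aggregation exceeds 20%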;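 further: compound exposure lasted 3 days before fixation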;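 on nuclei count: percent of the per-plate median nuclei count of sample wells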). The settings on record: exon1htt(103Q)mCFP cell line, aggregate imaging, at 2 µM; inhibition of aggregation: stronger effect = higher value; nuclei count: measured here: cell count, toxicity.
The nature of experiment [3]: inhibitors of E-selectin induction by TNFa, primary screen, imaging, HUVEC, immunofluorescence, MLSMR starter and 10KST1 sets (AID 487;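 active means visually confirmed hit in the image check and inhibition above 20%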;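 on inhibition: signal is fraction of cell area covered by stained E-selectin grains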;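 on nuclei count: 100% = median nuclei count of all wells on the same plate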). The note with it: HUVEC TNFalpha-induced E-selectin immunofluorescence imaging, at 2 µM; inhibition: stronger effect = higher value; nuclei count: measured here: cell number, toxicity.
Experiment [4] concerns the target Voltage-gated potassium channel subunit beta-2 (Rattus norvegicus) (UniProt P62483). Nature of the experiment: KvBeta enzyme negative modulators, primary screen, biochemical, NADPH fluorescence (AID 622).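 Further: slope of raw intensity against log time taken from 70 to 1610 s.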 The note with it: recombinant KvBeta, 4-cyanobenzaldehyde reduction, at 10 µM, stronger effect = higher value.
Experiment [5] has the same target. Nature of the experiment: KvBeta positive modulators, primary screen, biochemical, NADPH fluorescence (AID 623;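 active means NADPH fluorescence slope more negative than the mean of all samples by about 3 SD, 99.7% confidence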;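 further: fluorescence intensity change per second fitted from 20 to 320 s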). The settings on record: Recombinant KvBeta, NADPH fluorescence decrease slope, 10 min; at 10 µM; stronger effect = lower value.
For experiment [6], the target named is Alpha-2C adrenergic receptor (Homo sapiens) (UniProt P18825). Nature of the experiment: modulators of alpha2C/GIRK thallium flux, primary screen, cell-based, HEK293 alpha2C/GIRK1/2 (AID 624;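 active means fluorescence slope after compound addition differing from the mean of all screened samples at 99.7% confidence, in either direction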;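 further: slope of fluorescence ratio to pre-addition baseline per second over 15 to 24 s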). The note with it: thallium flux BTC fluorescence, at 10 µM, actives lie on both sides.
Chain of Alpha-2C adrenergic receptor (Homo sapiens) (P18825 whole entry, looked up): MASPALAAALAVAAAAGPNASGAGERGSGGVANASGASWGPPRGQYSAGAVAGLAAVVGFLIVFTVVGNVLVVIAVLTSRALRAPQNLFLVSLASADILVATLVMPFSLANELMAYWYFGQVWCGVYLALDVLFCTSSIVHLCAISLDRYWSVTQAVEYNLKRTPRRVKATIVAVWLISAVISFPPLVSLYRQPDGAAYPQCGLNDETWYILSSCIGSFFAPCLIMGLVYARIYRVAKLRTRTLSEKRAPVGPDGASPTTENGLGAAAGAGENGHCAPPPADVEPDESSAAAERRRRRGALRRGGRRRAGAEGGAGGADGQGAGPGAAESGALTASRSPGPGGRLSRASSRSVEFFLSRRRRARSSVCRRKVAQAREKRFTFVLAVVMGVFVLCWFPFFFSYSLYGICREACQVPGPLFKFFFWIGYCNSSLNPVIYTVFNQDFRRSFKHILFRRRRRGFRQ
Experiment [7] can be described thus: inhibitors of Sendai virus-induced IRF3 signaling, primary screen, TLR/RLR signaling modifier project, cell-based, Sendai virus stimulus, luciferase, 10K MLSCN set (AID 602276;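 active means inhibition at or above 50% at 10 µM; inactive means inhibition below 50%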;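 further: firefly luciferase from ISG56 promoter only with Renilla not read in this screen; 0% = Sendai virus plus DMSO and 100% = medium plus DMSO without virus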). The settings on record: HEK293 RL24 IRF3 luciferase reporter, at 10 µM, stronger effect = higher value.
Experiment [8] is described as follows: inhibitors of poly I:C-induced TLR3 signaling, primary screen, cell-based, poly I:C stimulus, luciferase, 10K MLSCN set (AID 602277;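 active means inhibition of the reporter signal at or above 50%; inactive means inhibition below 50%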). The note with it: HEK293-TLR3 RL24 IRF3 luciferase reporter, at 10 µM, stronger effect = higher value.

The source made the active and inactive calls.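 How the source made its calls, unless noted: active means fluorescence slope higher than the sample average by over 3 SD (cut at about -0.22 in these data, passing the limit was not always enough); inactive means the rest.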

Chain of Voltage-gated potassium channel subunit beta-2 (Rattus norvegicus) (P62483 whole entry, looked up): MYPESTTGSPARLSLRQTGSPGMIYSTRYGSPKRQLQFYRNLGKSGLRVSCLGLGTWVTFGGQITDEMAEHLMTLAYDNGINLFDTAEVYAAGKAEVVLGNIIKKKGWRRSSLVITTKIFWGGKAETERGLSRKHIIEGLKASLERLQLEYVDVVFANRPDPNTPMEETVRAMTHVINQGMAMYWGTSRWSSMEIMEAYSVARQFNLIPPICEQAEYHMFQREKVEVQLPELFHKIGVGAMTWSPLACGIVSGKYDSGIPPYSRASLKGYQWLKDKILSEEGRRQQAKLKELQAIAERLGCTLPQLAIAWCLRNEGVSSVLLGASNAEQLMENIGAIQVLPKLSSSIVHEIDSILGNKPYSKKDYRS

As to `COc1ccc(S(=O)(=O)NCCOc2ccccc2)cc1OC`, the cell count in experiment [1] is 310. Further, the inhibition in experiment [1] is -3.3% (inactive); in experiment [3], -41.2% (inactive); in experiment [7], 12.3% (inactive); in experiment [8], 22.2% (inactive). Further, the inhibition of aggregation in experiment [2] was 8.7% (inactive). The nuclei count in experiment [2] is 95.3%; in experiment [3], 96.1%. Moreover, the fluorescence slope in experiment [4] was -0.439 (inactive). In addition, in experiment [5], the NADPH fluorescence slope is -3.7e-05 (inactive). For the same compound, the slope in experiment [6] is 0.00599 (inactive).
For `Cc1cc(=O)oc2cc(OCC(=O)OCC(=O)N3CCc4ccccc43)ccc12`, the cell count in experiment [1] is 358. Besides, the inhibition in experiment [1] was 4.7% (inactive); in experiment [3], -44.9% (inactive); in experiment [7] it was 11% (inactive); in experiment [8], 16.2% (inactive). Also, the inhibition of aggregation in experiment [2] is -5% (inactive). Besides, the nuclei count in experiment [2] stood at 88.9%; in experiment [3], 103%. Further, in experiment [4], the fluorescence slope is -0.331 (inactive). Besides, in experiment [5], the NADPH fluorescence slope was -5.7e-05 (inactive). In addition, the slope in experiment [6] was 0.00553 (inactive).
Consider `O=C(C1CCN(c2nnc(-n3cccc3)s2)CC1)N1CCN(Cc2ccc3c(c2)OCO3)CC1`, for which the cell count in experiment [1] was determined as 707. Moreover, the inhibition in experiment [1] is -9.2% (inactive); in experiment [3], -56.3% (inactive); in experiment [7] it was -2.25% (inactive); in experiment [8] it was -31.5% (inactive). Besides, in experiment [2], the inhibition of aggregation was -39.4% (inactive). Moreover, the nuclei count turned out to be 115% in experiment [2] and 113% in experiment [3]. The fluorescence slope in experiment [4] is -0.593 (inactive). The NADPH fluorescence slope in experiment [5] is -2e-05 (inactive). Moreover, the slope in experiment [6] was 0.00596 (inactive).
On to `O=C1C2C3C=CC(C3=C3CCCCC3)C2C(=O)N1c1ccccc1` (stereo not given), for which the cell count in experiment [1] came to 512. The inhibition in experiment [1] is -10.1% (inactive); in experiment [3], -29.2% (inactive); in experiment [7] it was 12.4% (inactive); in experiment [8], 16% (inactive). In addition, in experiment [2], the inhibition of aggregation was 3.7% (inactive). The nuclei count in experiment [2] worked out at 104%; in experiment [3] it was 103%. The fluorescence slope in experiment [4] is -0.61 (inactive). The NADPH fluorescence slope in experiment [5] was -3.9e-06 (inactive). Further, in experiment [6], the slope was 0.00655 (inactive).
On to `CC(C)(C#N)Nn1cnnc1`, for which the cell count in experiment [1] worked out at 609. The inhibition in experiment [1] was 5.3% (inactive); in experiment [3], -1.2% (inactive); in experiment [7], 11.7% (inactive); in experiment [8] it was 21.2% (inactive). In addition, the inhibition of aggregation in experiment [2] was 13.2% (inactive). The nuclei count in experiment [2] was determined as 109%; in experiment [3], 110%. The fluorescence slope in experiment [4] was -0.237 (inactive). Moreover, the NADPH fluorescence slope in experiment [5] was -1.3e-05 (inactive). For the same compound, in experiment [6], the slope is 0.00429 (inactive).
Turning to `O=C(Nc1ccc(S(=O)(=O)N2CCc3ccccc32)cc1)c1ccc2c(c1)OCO2`, in experiment [1], the cell count turned out to be 307. In addition, the inhibition in experiment [1] is -10% (inactive); in experiment [3], 5.1% (inactive); in experiment [7] it was -3.74% (inactive); in experiment [8] it was -67.6% (inactive). Besides, the inhibition of aggregation in experiment [2] is 14.7% (inactive). The nuclei count in experiment [2] was found to be 95.5%; in experiment [3], 83.2%. In addition, the fluorescence slope in experiment [4] is -0.603 (inactive). In experiment [5], the NADPH fluorescence slope was -1.6e-05 (inactive). Moreover, the slope in experiment [6] is 0.0108 (inactive).
For the compound `CCN(CC)C(=O)C1CCC(CNS(=O)(=O)c2cccc3cccnc23)CC1` (stereo not given), the cell count in experiment [1] worked out at 787. For the same compound, the inhibition in experiment [1] is 4.4% (inactive); in experiment [3], -26.3% (inactive); in experiment [7] it was 11.4% (inactive); in experiment [8], 16.8% (inactive). Moreover, the inhibition of aggregation in experiment [2] was -8.4% (inactive). For the same compound, the nuclei count in experiment [2] is 94.4%; in experiment [3] it was 114%. The fluorescence slope in experiment [4] is -0.497 (inactive). Further, the NADPH fluorescence slope in experiment [5] is -2.6e-05 (inactive). The slope in experiment [6] is 0.00724 (inactive).
For `CC(C)OC(=O)C1C2C=CC3(CN(Cc4cccs4)C(=O)C13)O2` (stereo not given), the cell count in experiment [1] came out at 469. The inhibition was 5% (inactive) in experiment [1], -92.4% (inactive) in experiment [3], 20.6% (inactive) in experiment [7] and 32.2% (inactive) in experiment [8]. The inhibition of aggregation in experiment [2] was 0.9% (inactive). In addition, the results for the nuclei count in experiment [2] and in experiment [3] were 83.9% and 111%, respectively. In addition, the fluorescence slope in experiment [4] was -0.533 (inactive). In addition, the NADPH fluorescence slope in experiment [5] is -1.6e-05 (inactive). Besides, the slope in experiment [6] is 0.005 (inactive).
Turning to `Cn1c(=O)c2c(nc(SCCCC#N)n2Cc2c(F)cccc2Cl)n(C)c1=O`, the cell count in experiment [1] came out at 868. In addition, the inhibition is 0.6% (inactive) in experiment [1], -6.8% (inactive) in experiment [3], -9.31% (inactive) in experiment [7] and 7.45% (inactive) in experiment [8]. The inhibition of aggregation in experiment [2] is 9.8% (inactive). The nuclei count in experiment [2] amounted to 82.3%; in experiment [3], 108%. Besides, the fluorescence slope in experiment [4] is -0.589 (inactive). The NADPH fluorescence slope in experiment [5] was -6.6e-06 (inactive). Besides, the slope in experiment [6] is 0.00598 (inactive).
Regarding `O=C(CCn1c(=O)c2ccccc2n(CC(=O)NCCC2=CCCCC2)c1=O)NCc1ccco1`, in experiment [1], the cell count amounted to 596. Further, the inhibition in experiment [1] was -10.9% (inactive); in experiment [3], -9.8% (inactive); in experiment [7] it was -4.87% (inactive); in experiment [8], 10.3% (inactive). For the same compound, the inhibition of aggregation in experiment [2] is 25.7% (inactive). The nuclei count came out at 102% in experiment [2] and 82% in experiment [3]. In addition, the fluorescence slope in experiment [4] is -0.558 (inactive). The NADPH fluorescence slope in experiment [5] was -3e-05 (inactive). In addition, the slope in experiment [6] was 0.00599 (inactive).
